Measured values as given in PubChem BioAssay (NCATS).
Records with an inconclusive call do not appear. Activity calls are given as the source filed them. Unless noted, calls follow the shape of the full dose curve.

Assays:
[1] = qHTS for Inhibitors of the Functional Ribonucleoprotein Complex (vRNP) of Lassa (LASV) Arenavirus: LASV Primary Screen - GLuc reporter signal (AID 1347082; calls by dose curve; tested in HEK293 reporter line; also: nearly all actives have a fitted effect of over 60% in size)
[2] = qHTS for Inhibitors of the Functional Ribonucleoprotein Complex (vRNP) of Lassa (LASV) Arenavirus: Viability assay - alamar blue signal for LASV Primary Screen (AID 1347083; calls by dose curve; tested in HEK293 reporter line; also: nearly all actives have a fitted effect of over 80% in size; also: potency is read from the fitted curve at half-maximal effect)
[3] = qHTS for Inhibitors of the Functional Ribonucleoprotein Complex (vRNP) of Lymphocytic Choriomeningitis Arenaviruses (LCMV): Viability assay - alamar blue signal for LCMV Primary Screen (AID 1347085; calls by dose curve; tested in HEK293 reporter line; also: nearly all actives have a fitted effect of over 80% in size; also: potency is read from the fitted curve at half-maximal effect)
[4] = Confirmatory qHTS to identify inhibitors of SARS-CoV-2 cell entry (AID 1645844); also: potency is read from the fitted curve at half-maximal effect; nearly all actives have a fitted effect of over 45% in size
In short: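 HEK293-ACE2 cells (Expi293F stably expressing human ACE2) were pretreated with compounds for 1 hr at 37C, then infected with MLV-based particles carrying Wuhan-Hu-1 spike (C-terminal 19-aa truncation). Luciferase luminescence read after 48 hr; normalized to spike PP (100%) and bald PP (0%).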

[5] = Primary qHTS to identify inhibitors of SARS-CoV-2 cell entry (AID 1645846); details: activity change, negative = inhibition: at 57.1 µM (top of the series) unless noted; also: nearly all actives have a fitted effect of over 45% in size; also: potency is read from the fitted curve at half-maximal effect
In short: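 Luminescence readout (Bright-Glo luciferase) 48 h after pseudoparticle addition. HEK293-ACE2 cells, 1500/well; compound pre-incubation 1 h; Normalized to spike PP and bald PP.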

[6] = VSVG counterscreen qHTS to identify inhibitors of SARS-CoV-2 cell entry (AID 1645847); also: potency is read from the fitted curve at half-maximal effect; nearly all actives have a fitted effect of over 65% in size
In short: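 HEK293-ACE2 cells (Expi293F stably expressing human ACE2) were pretreated with compound for 1 h at 37 °C, then infected with MLV-based VSV-G pseudotyped particles for 48 h. Luciferase luminescence was normalized to VSV-G PP and bald PP wells.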

[7] = tested on: CRL-7250; assay: qHTS assay to identify novel small-molecules to repurpose for Merkel cell carcinoma treatment (AID 1296009; active = well fitted curve in the direction sought with a large enough effect; an effect the other way counts as inactive or inconclusive; also: nearly all actives have a fitted effect of over 60% in size); details: MCC and control cell lines, CellTiter-Glo viability, 72 h; series mostly up to 92 µM
In short: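 qHTS format: cells treated with library compounds in DMSO across 8 (NPC) or 11 (MIPE) concentrations. Readout after 72 hr at 37 degree celsius was CellTiter-Glo luminescence.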

[8] = target: Nucleoprotein (Lymphocytic choriomeningitis virus (strain Armstrong)) (UniProt P09992); assay: qHTS for Inhibitors of the Functional Ribonucleoprotein Complex (vRNP) of Lymphocytic Choriomeningitis Arenaviruses (LCMV): LCMV Primary Screen - GLuc reporter signal (AID 1347086); also: nearly all actives have a fitted effect of over 70% in size; also: potency is read from the fitted curve at half-maximal effect
Chain of Nucleoprotein (Lymphocytic choriomeningitis virus (strain Armstrong)) (P09992 whole entry, looked up): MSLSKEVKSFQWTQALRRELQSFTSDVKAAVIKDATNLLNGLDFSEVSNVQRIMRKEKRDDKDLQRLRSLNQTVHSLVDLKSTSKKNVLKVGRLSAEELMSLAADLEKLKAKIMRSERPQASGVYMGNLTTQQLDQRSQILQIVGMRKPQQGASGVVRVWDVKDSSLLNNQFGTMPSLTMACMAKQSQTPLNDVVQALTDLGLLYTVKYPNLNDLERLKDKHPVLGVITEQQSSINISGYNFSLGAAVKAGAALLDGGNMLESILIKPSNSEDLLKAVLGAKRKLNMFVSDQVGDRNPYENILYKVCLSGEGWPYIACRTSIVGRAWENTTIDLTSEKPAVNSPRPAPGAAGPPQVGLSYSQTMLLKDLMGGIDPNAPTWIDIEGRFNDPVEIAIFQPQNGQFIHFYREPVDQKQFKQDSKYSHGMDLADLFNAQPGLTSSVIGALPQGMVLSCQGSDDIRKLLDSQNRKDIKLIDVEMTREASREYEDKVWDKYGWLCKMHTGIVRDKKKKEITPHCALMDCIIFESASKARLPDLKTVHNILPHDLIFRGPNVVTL

[9] = Cytotoxicity counterscreen for inhibitors of SARS-CoV-2 cell entry (AID 1645845); also: nearly all actives have a fitted effect of over 50% in size
In short: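 Expi293F/hACE2 cells seeded overnight; cpd pin-transferred in DMSO, 1 h preincubation, + media, 48 h 37 C 5% CO2; ATPLite 1step luminescence; normalized to cells and no cells.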

[10] = qHTS profiling of the MIPE4 collection as inhibitors of Plasmodium falciparum (HB3) proliferation (AID 743347; call rule not given here); details: P. falciparum HB3 in erythrocytes, SYBR Green DNA, 72 h; at 28.5 µM (top of the series) unless noted
In short: (§1)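 Erythrocytes infected with P. falciparum (0.3% parasitemia, 2.5% hematocrit) incubated with compounds 72 h at 37 C, 5% CO2. Lysis with saponin/Triton buffer containing SYBR Green I, overnight at room temperature in the dark; DNA fluorescence (485/535 nm) normalised to 0.29 uM artemisinin and DMSO.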

[11] = qHTS profiling of the MIPE4 collection as inhibitors of Plasmodium falciparum (DD2) proliferation (AID 743345; call rule not given here); details: P. falciparum Dd2 in erythrocytes, SYBR Green DNA, 72 h; at 28.5 µM (top of the series) unless noted
In short: as §1

[12] = Validation screen for inhibitors of Lassa infection (AID 463096)
[13] = Inducers of the Endoplasmic Reticulum Stress Response (ERSR) in human glioma: Validation (AID 504836; active = well fitted curve in the direction sought with a large enough effect; an effect the other way counts as inactive or inconclusive)
In short: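 Stably transfected U87-MG human glioma cells carrying a GRP78-based luminescent sensor were seeded at 1000 cells/well, pin-dosed with compounds and incubated 16 h. Luciferase reagent was then added, and end-point luminescence was read after 10 min at room temperature.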

[14] = qHTS profiling of the MIPE4 collection as inhibitors of Plasmodium falciparum (3D7) proliferation (AID 743344; call rule not given here); details: P. falciparum 3D7 in erythrocytes, SYBR Green DNA fluorescence, 72 h; at 28.5 µM (top of the series) unless noted
In short: as §1

[15] = qHTS profiling of the MIPE4 collection as inhibitors of Plasmodium falciparum (DD2) proliferation (Rep 2) (AID 743346; call rule not given here); details: P. falciparum Dd2 in erythrocytes, SYBR Green DNA, 72 h; at 28.5 µM (top of the series) unless noted
In short: as §1

CCC(c1ccc(O)cc1)C(CC)c1ccc(O)cc1 (stereo unspecified)
inactive: Potency [1] | Potency [2] | Potency [3] | Potency [7]
-63.9%: activity change, negative = inhibition [5]
active: Potency [4] 27.1 µM | Potency [6] 30.4 µM

Cc1ccc(CN2CCNCC2)cc1NC(=O)CNc1ccc(F)c(F)c1
inactive: Potency [1] | Potency [2] | Potency [3] | Potency [8] | Potency [9] | Potency [5] | Potency [7]

CCCCCCCCCCCCCCCC(=O)O[C@H]1[C@@H](O)[C@@H](O)[C@@H]([C@H](NC(=O)[C@@H]2C[C@@H](CCC)CN2C)[C@H](C)Cl)O[C@@H]1SC
inactive: Potency [1] | Potency [2] | Potency [3] | Potency [8] | Potency [9] | Potency [5] | Potency [7]
81.5%: growth, % of control [10]

O=C(CCN1CCN(C(=O)OCc2cc(Cl)cc(Cl)c2)CC1)c1ccc2[nH]c(=O)oc2c1
-26.2%: activity change, negative = inhibition [5]
inactive: Potency [1] | Potency [2] | Potency [3] | Potency [8] | Potency [7]

COc1ccc2cc(-c3nc(-c4ccc(S(C)=O)cc4)[nH]c3-c3ccncc3)ccc2c1 (stereo unspecified)
inactive: Potency [1] | Potency [7]
active: Potency [2] 24.3 µM | Potency [3] 4.85 µM | Potency [8] 17.2 µM | Potency [5] 31.6 µM

CC1=C(C(=O)Nc2cc3cn[nH]c3cc2F)C(c2ccc(C(F)(F)F)cc2)CC(=O)N1 (stereo unspecified)
-23.5%: activity change, negative = inhibition [5]
inactive: Potency [1] | Potency [2] | Potency [3] | Potency [8] | Potency [9] | Potency [7]

Cc1ccc(O)c(C(CCN(C(C)C)C(C)C)c2ccccc2)c1 (stereo unspecified)
32%: parasite growth remaining, % of DMSO control (lower = more inhibition) [11]
inactive: Potency [1] | Potency [2] | Potency [3] | Potency [8] | Potency [9] | Potency [7]

CCN1CCCC1CNC(=O)c1cc(S(N)(=O)=O)ccc1OC (stereo unspecified)
inactive: Potency [12] | outcome [13] | Potency [1] | Potency [2] | Potency [3] | Potency [8] | Potency [7]

CC=CCC=CCCC(=O)[C@H]1O[C@@H]1C(N)=O
87.5%: parasite growth remaining, % of DMSO control (lower = more inhibition) [11]
inactive: Potency [1] | Potency [2] | Potency [3] | Potency [8] | Potency [7]
65.1%: parasite growth, % of DMSO control [14]
60%: parasite growth, % of control (lower = inhibition) [15]
71.3%: growth, % of control [10]

O=C(O)C1CCCN(CCC=C(c2ccccc2)c2ccccc2)C1 (stereo unspecified)
-1.36%: activity change, negative = inhibition [5]
inactive: Potency [12] | outcome [13] | Potency [1] | Potency [2] | Potency [3] | Potency [8] | Potency [9] | Potency [7]

CN(C)CC(C)(C)CNc1nn2c(-c3ccccc3)nnc2cc1C1CCC1
active: Potency [2] 15.3 µM | Potency [3] 2.17 µM | Potency [8] 17.2 µM
-2.68%: activity change, negative = inhibition [5]
inactive: Potency [1] | Potency [9] | Potency [7]

OC[C@H]1OC(O)C[C@@H](O)[C@H]1O (stereo partly specified)
-3.07%: activity change, negative = inhibition [5]
88.2%: parasite growth remaining, % of DMSO control (lower = more inhibition) [11]
96%: parasite growth, % of control (lower = inhibition) [15]
inactive: Potency [1] | Potency [2] | Potency [3] | Potency [8] | Potency [9] | Potency [7]

Cc1cc(NC(=O)Nc2ccc(N(C)C)cc2)c2cc(F)cc(F)c2n1
inactive: Potency [1] | Potency [2] | Potency [3] | Potency [8] | Potency [9] | Potency [7]
-12.4% [at 27.1 µM]: activity change, negative = inhibition [5]
